Assay outcomes deposited in PubChem BioAssay by several laboratories.
eLon inh: inhibitors of E. coli Lon protease; P0A9M0; AID 602123; inhibition, % at 7.94 µM; purified E. coli Lon protease, fluorescence polarization; actives 0.42% (n = 360,000); in the data active = inhibition above about 13%, passing the limit was not always enough;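 also: 0% = enzyme with probe and DMSO and 100% = no enzyme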
Keap1 Nrf2 FP: disrupts human Keap1 binding to Nrf2 peptide. Q14145. Keap1 Kelch-Nrf2 peptide fluorescence polarization, 1536-well. inhibition, % at 9.4 µM. actives 0.15% (n = 340,000). AID 504523; in the data active = inhibition above about 12%;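 also: human Keap1 Kelch domain with fluorescein labeled Nrf2 9mer peptide probe; 0% = neutral control wells and 100% = peptide positive control; higher means more block of Keap1 binding to Nrf2 peptide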
Target sequence (Q14145 whole entry, looked up, the tested form may be a part): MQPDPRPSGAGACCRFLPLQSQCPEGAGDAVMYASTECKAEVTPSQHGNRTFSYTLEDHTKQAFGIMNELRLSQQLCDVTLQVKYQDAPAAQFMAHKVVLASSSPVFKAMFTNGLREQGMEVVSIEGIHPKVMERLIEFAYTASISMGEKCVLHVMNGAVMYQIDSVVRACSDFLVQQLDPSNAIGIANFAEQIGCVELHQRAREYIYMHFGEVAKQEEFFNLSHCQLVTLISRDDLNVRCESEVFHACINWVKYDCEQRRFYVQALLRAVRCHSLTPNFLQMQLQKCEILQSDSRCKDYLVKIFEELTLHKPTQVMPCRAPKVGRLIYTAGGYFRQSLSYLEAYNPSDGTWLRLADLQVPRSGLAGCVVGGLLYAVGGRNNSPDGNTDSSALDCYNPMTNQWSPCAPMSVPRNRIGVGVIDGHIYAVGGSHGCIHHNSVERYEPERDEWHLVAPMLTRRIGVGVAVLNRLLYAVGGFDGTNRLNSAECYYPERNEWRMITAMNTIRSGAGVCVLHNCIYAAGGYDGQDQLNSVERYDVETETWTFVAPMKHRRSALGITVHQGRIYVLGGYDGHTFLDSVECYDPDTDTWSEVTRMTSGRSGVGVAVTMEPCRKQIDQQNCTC
Cardiac RTF inh: cardiac RTF calcium desensitization | P19429+P45379 | IANBD-labeled cardiac RTF, Ca2+ fluorescence | inhibition, % at 7.15 µM | actives 0.12% (n = 340,000);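 active = inhibition above the mean inhibition of all tested compounds plus 3 SD, cut at about 17% in these data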;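 also: assay run at fixed EC70 calcium of 1.6 mM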
RTF Ca sens act: cardiac RTF calcium sensitization; P19429+P45379; IANBD-labeled TnC RTF fluorescence at EC20 calcium; 0% EC20 calcium, 100% full calcium; activation, % at 7.2 µM; actives 0.24% (n = 340,000); AID 493008;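 active = activation above the mean over all tested compounds plus 3 SD, cut at about 30% in these data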;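 also: rise in fluorescence read as greater calcium sensitivity of cardiac thin filaments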
LANA DNA inh: inhibitors of KSHV LANA C-terminal domain DNA binding. MBP-C-LANA/FAM-LBS DNA binding, fluorescence polarization. inhibition, % at 9 µM. AID 504423. actives 0.078% (n = 340,000);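 active = highest replicate inhibition at or above 60% at 9 µM, even if other replicates fall short; inactive = all replicates below 60% inhibition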;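 also: 0% = neutral control wells and 100% = 4 µM acridine orange control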
eLon confirm: E. coli Lon inhibition confirmation; shares compounds with eLon inh; purified E. coli Lon, fluorescence polarization; inhibition, % at 7.94 µM; actives 31% (n = 1,400); AID 602230; in the data active = inhibition above about 16%;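 also: 0% = enzyme with probe and DMSO and 100% = no enzyme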
The depositor's hits bear a star. Rows were chosen to be rich in hits. Some 0.74% of all compounds tested hit in one or more screens of this group.

For COc1ccccc1NC(=O)COC(=O)c1ccccc1C(=O)N1CCN(c2ccccc2)CC1 the results were eLon inh 24*, Cardiac RTF inh -13, RTF Ca sens act 1 and eLon confirm 5.
Screening O=CNCCCc1nc2ccccc2n1CCc1ccccc1 returned eLon inh 18*, Keap1 Nrf2 FP -4, Cardiac RTF inh -5, RTF Ca sens act 4, LANA DNA inh 5 and eLon confirm 5.
For CC1(C(=O)Nc2cnc3ccccc3c2)CCN1Cc1ccc(-c2ccccc2)o1 (configuration not stated) the results were eLon inh -1.
Screening O=C1Nc2ccccc2/C1=C/c1cnc(-c2ccccc2)[nH]1 returned eLon inh 81*, Keap1 Nrf2 FP 1, Cardiac RTF inh -63, RTF Ca sens act 36*, LANA DNA inh 4 and eLon confirm 30*.
For Cc1nnc(-n2ncc(C#N)c2N)c2nn(-c3cccc(Cl)c3)c(C)c12 the results were eLon inh -10, Keap1 Nrf2 FP -4, Cardiac RTF inh -2, RTF Ca sens act -4 and LANA DNA inh 3.
O=C(Cc1cccs1)N1CCN(S(=O)(=O)c2ccc(F)c(F)c2)CC1 was read as eLon inh -5, Keap1 Nrf2 FP -1, Cardiac RTF inh -6, RTF Ca sens act -4 and LANA DNA inh -1.
`OCCN(Cc1ccccn1)Cc1ccccn1` gave eLon inh 1.
`O=C(Cc1ccc(NC(=O)C2CCN(C(=O)C3CCCC3)CC2)cc1)Nc1ccc(C(=O)N2CCOCC2)cc1` gave eLon inh 0, Keap1 Nrf2 FP 0, Cardiac RTF inh -5, RTF Ca sens act 1 and LANA DNA inh -2.
`CC12CCC(O)CC1=CCC1C2CCC2(C)C3=NN=CC3CC12` (configuration not stated) gave eLon inh -10, Keap1 Nrf2 FP 0, Cardiac RTF inh -6, RTF Ca sens act 6 and LANA DNA inh -1.
`c1coc(CNC2CCCCC2)c1` gave eLon inh -7, Keap1 Nrf2 FP -3, Cardiac RTF inh -3, RTF Ca sens act 1 and LANA DNA inh 1.
CCCN1C(=O)/C(=C\C=C2/Sc3ccccc3N2CCO)SC1=S was read as eLon inh -33, Keap1 Nrf2 FP -2, Cardiac RTF inh -7, RTF Ca sens act -1 and LANA DNA inh -1.
`c1ccc(C2(Cn3ccc4ccccc43)OCCO2)cc1` gave eLon inh 25*, Keap1 Nrf2 FP 7, Cardiac RTF inh 2, RTF Ca sens act 2, LANA DNA inh 2 and eLon confirm 4.
O=C(CCN1C(=O)C2C3C=CC(C3)C2C1=O)N1CCCCC1 (configuration not stated) was read as eLon inh 5, Keap1 Nrf2 FP -3, Cardiac RTF inh 1, RTF Ca sens act 1 and LANA DNA inh -1.
`CCOC(=O)c1ccc(NC(=O)Nc2nncs2)cc1` gave eLon inh -11.
CCSC1=N/C(=C\c2ccc(-c3ccccc3[N+](=O)[O-])o2)C(=O)S1 was read as eLon inh 37*, Keap1 Nrf2 FP 8, Cardiac RTF inh -22, RTF Ca sens act 5, LANA DNA inh 12 and eLon confirm -7.
Cc1noc(C)c1S(=O)(=O)N(C)C[C@@H]1OCc2cnnn2CCCC(=O)N([C@@H](C)CO)C[C@H]1C was read as eLon inh 15* and eLon confirm -10.
`CC1(C)CC(=O)C2=C(C1)Nc1ccccc1NC2c1ccc2c(c1)OCO2` (configuration not stated) gave eLon inh 36*, Keap1 Nrf2 FP 0, Cardiac RTF inh -3, RTF Ca sens act 2, LANA DNA inh 1 and eLon confirm 16*.
Cc1ccc(NC(=O)COc2ccccc2C(N)=O)cc1S(=O)(=O)N1CCCCCC1 was read as eLon inh 22*, Keap1 Nrf2 FP -2, Cardiac RTF inh -2, RTF Ca sens act -3, LANA DNA inh -1 and eLon confirm 1.
Screening COc1ccc(C(=O)NNC2=CC(=O)CC(C)(C)C2)cc1OC returned eLon inh 17*, Keap1 Nrf2 FP -3, Cardiac RTF inh -13, RTF Ca sens act 4, LANA DNA inh 3 and eLon confirm 1.
`O=C(Cc1sc(Nc2ccccc2)nc1-c1ccccc1)NCc1ccccc1` gave eLon inh -5, Keap1 Nrf2 FP 3, Cardiac RTF inh 12, RTF Ca sens act 4 and LANA DNA inh 1.
`Cc1ccc(-n2c(O)c(/C=C3/C(c4ccccc4)=Nc4ccccc43)c(=O)[nH]c2=O)cc1` gave eLon inh -40, Keap1 Nrf2 FP -1, Cardiac RTF inh 9, RTF Ca sens act 0 and LANA DNA inh 1.
For Cc1ccc(SCCC(=O)Nc2ccccc2C(=O)NC(C)C)cc1 the results were eLon inh 69*, Keap1 Nrf2 FP -2, Cardiac RTF inh 7, RTF Ca sens act 0, LANA DNA inh 0 and eLon confirm 15.
OC(Cc1ccccc1Br)c1ncc(-c2ccc(Cl)cc2)[nH]1 (configuration not stated) was read as eLon inh -2.
Screening Cc1cc(Br)cn2c(Cc3ccsc3)c(-c3cccc(Cl)c3)nc12 returned eLon inh -5.
Screening O=[N+]([O-])c1nccn1C1C=CC(O)C(CO)O1 (configuration not stated) returned eLon inh -10.
Screening COc1ccc(/C=N/N2CCN(C)CC2)c(OC)c1OC returned eLon inh 20*, Keap1 Nrf2 FP -4, Cardiac RTF inh -2, RTF Ca sens act 3, LANA DNA inh -1 and eLon confirm -8.
NC(=O)C1(Nc2ccc(Br)cc2)CCCC1 was read as eLon inh 5, Keap1 Nrf2 FP 1, Cardiac RTF inh 5, RTF Ca sens act 1 and LANA DNA inh -2.
Screening C(=C\c1ccc2ccccc2n1)/c1ccccc1 returned eLon inh -10, Keap1 Nrf2 FP 0, Cardiac RTF inh 2, RTF Ca sens act -9 and LANA DNA inh -2.
Screening CCNc1cc(O)ccc1C returned eLon inh 117*, Keap1 Nrf2 FP 7, Cardiac RTF inh -21, RTF Ca sens act 10, LANA DNA inh 12 and eLon confirm 89*.
Screening CC(=O)NCCNc1nc2cc(-c3ccc4c(ccn4C)c3)sc2c(=O)n1C returned eLon inh -16.
`O=[N+]([O-])c1cc(C(F)(F)F)ccc1NC1CCN(Cc2ccccc2)C1` (configuration not stated) gave eLon inh -2, Keap1 Nrf2 FP -2, Cardiac RTF inh 8, RTF Ca sens act -2 and LANA DNA inh 0.
Screening CCOC(=O)C1(C)CCCCCN1C(=O)c1ccc(OC)cc1 (configuration not stated) returned eLon inh 3.
